The panel holds about 79,000 compounds, 15% with a hit somewhere; the sample as a whole holds those more often. Rule as the data show it: active = growth inhibition above about 70%; inactive = the rest.
Tests used:
[1] = NCI Yeast Anticancer Drug Screen. Data for the rad50 strain (AID 155);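 also: 0% = growth of vehicle-only cultures of the same strain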; settings: S. cerevisiae rad50 strain growth inhibition; at 50.0 µM; stronger effect = higher value
Outline: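 Cells are treated with compound, grown, and their growth is then scored against vehicle-only cultures of the same repair-deficient yeast strain.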

[2] = NCI Yeast Anticancer Drug Screen. Data for the mec2-1 strain (AID 157); settings: S. cerevisiae mec2-1 strain, at 50.0 µM, stronger effect = higher value
Outline: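 Test agents were screened against the mec2-1 yeast strain, with defined DNA repair or cell cycle alteration. Growth was scored as inhibition against vehicle-only controls.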

[3] = NCI Yeast Anticancer Drug Screen. Data for the sgs1 mgt1 strain (AID 161);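 also: 0% = growth of cultures given vehicle only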; settings: S. cerevisiae sgs1 mgt1 strain, at 50.0 µM, stronger effect = higher value
Outline: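 Test agents were incubated with a DNA-repair-mutant yeast strain. Growth was then read and compared against vehicle-treated controls.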

[4] = NCI Yeast Anticancer Drug Screen. Data for the cln2 rad14 strain (AID 165);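 also: 0% = growth equal to vehicle treated cultures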; settings: S. cerevisiae cln2 rad14 strain, at 50.0 µM, stronger effect = higher value
Outline: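 Growth of compound-exposed yeast (cln2 rad14 genotype) measured and expressed as inhibition relative to vehicle.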

[5] = NCI Yeast Anticancer Drug Screen. Data for the bub3 strain (AID 167); settings: S. cerevisiae bub3 mutant strain, at 50.0 µM, stronger effect = higher value
Outline: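 Part of a panel of yeast mutants defective in DNA damage repair or cell cycle regulation. Each strain is grown with compound, and inhibition is calculated relative to solvent-treated cultures.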

[6] = NCI Yeast Anticancer Drug Screen. Data for the mlh1 rad18 strain (AID 175); settings: S. cerevisiae mlh1 rad18 strain growth inhibition; at 50.0 µM; stronger effect = higher value
Outline: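 In this whole-cell yeast screen, a strain with altered DNA damage repair is challenged with compound, and its growth is measured against matched vehicle-treated controls.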

Measured: growth inhibition

Nc1ccc(S(=O)(=O)S(=O)(=O)c2ccc(N)cc2)cc1
inactive: [1] -0.1% | [2] 1.95% | [3] -3.55% | [4] 12.4% | [5] -0.9% | [6] -2.95%

COC(=O)c1[nH]c(C)c(C(=O)OC)c1C
inactive: [1] -8.5% | [2] -27.7% | [3] -3.1% | [4] -5% | [5] -13.2% | [6] -12.8%

COC(=O)C1(CCCCCBr)CCCCCCCCCCC1=O (configuration not stated)
inactive: [1] -8.6% | [2] -15.4% | [3] 24.1% | [4] 12.7% | [5] -25% | [6] -34.5%

NCCCN(CCO)CCO
inactive: [1] -42.5% | [2] -3.1% | [3] -27.9% | [4] -31.9% | [5] -28.5% | [6] -20.4%

CC1CN=C(N(C(=O)Nc2ccc(F)c(Cl)c2)c2ccccc2)S1 (configuration not stated)
inactive: [1] -1.55% | [2] 14.3% | [3] -12.3% | [4] 25.4% | [5] 41.3% | [6] -29.9%

NNC(=O)c1nc[nH]c1C(=O)NN
inactive: [1] 2.95% | [2] -2.6% | [3] 21.5% | [4] -14.3% | [5] -7.6% | [6] 32%

O=[N+]([O-])c1cc(F)ccc1-c1ccc(F)cc1
inactive: [1] 2.35% | [2] -4.85% | [3] 0.7% | [4] -20.7% | [5] 2.8% | [6] 20.4%

CC(=O)C(C)C(=O)N1C(=O)N(C)C2(C)N(C)C(=O)NC12C (configuration not stated)
inactive: [1] 2.05% | [2] -45.3% | [3] -24.3% | [4] 8.4% | [5] -5.8% | [6] 7.3%

CCc1cnccc1C
inactive: [1] 10.3% | [2] -14.9% | [3] -19.1% | [4] 6.25% | [5] 6.45% | [6] -9.75%

OC1(c2ccc(F)cc2)CCNCC1
inactive: [1] 21.5% | [2] -7.55% | [3] 33.9% | [4] 20.4% | [5] 19% | [6] 7.2%

O=C(Nc1c(Cl)cccc1Cl)OCc1ccco1
inactive: [1] 7.5% | [2] -10.6% | [3] 24.1% | [4] 3.15% | [5] 23.4% | [6] 19.6%

COC(=O)C1(C(=O)OC)C/C(C)=C(/C)SCCCS1
inactive: [1] -12.7% | [2] -5.6% | [3] -14.8% | [4] 19.9% | [5] -23.1% | [6] -26.4%

CC[C@H](O)[C@H](C)C=C1SCCCS1
inactive: [1] -14.3% | [2] -42.2% | [3] 19.9% | [4] 25.1% | [5] -43.8% | [6] -43.6%

O=[N+]([O-])c1cccc(N=C2c3ccccc3CN2c2cccc([N+](=O)[O-])c2)c1
inactive: [1] -23.4% | [2] 5.8% | [3] -5.3% | [4] 26.7% | [5] 11.5% | [6] -0.4%

CCOC(=O)c1c[nH]c(C(=O)OCC)c1C
inactive: [1] 14.4% | [2] 6.6% | [3] 4.2% | [4] -59.9% | [5] -4.5% | [6] 14.2%

O=C(O)CCCCCCCCCCS(=O)(=O)CCO
inactive: [1] 5.2% | [2] 6.25% | [3] 13.4% | [4] 20.2% | [5] 19.9% | [6] -10%

Clc1cccc2c(SCCCCCSc3c4ccccc4nc4c(Cl)cccc34)c3ccccc3nc12
inactive: [1] -3.45% | [2] -8.9% | [3] -22.4% | [4] -33.5% | [5] -23.9% | [6] -24.6%

CCOC(C)(C(=O)O)c1cccc2ccccc12 (configuration not stated)
inactive: [1] -20.4% | [2] -11% | [3] -7.95% | [4] 0.4% | [5] -8.8% | [6] 14.8%

CC1CCCC(C)(C)/C1=N/O (configuration not stated)
inactive: [1] 16.1% | [2] 20.2% | [3] 12.5% | [4] 12.8% | [5] 20.8% | [6] 6.7%

CN(C)c1ccc(/C(=N\O)c2cc[n+](C)cc2)cc1
inactive: [1] -28.6% | [2] -23.4% | [3] -13.2% | [4] -34.5% | [5] -0.6% | [6] 0.85%

Cc1cc(C)c(F)c(C)c1N
inactive: [1] -32.5% | [2] 17.6% | [3] -22% | [4] -19.4% | [5] -22.1% | [6] -4.3%

NCCCC(=O)NCCCCCCCCCCNC(=O)CCCN
inactive: [1] 29.3% | [2] 18% | [3] 19% | [4] 15.6% | [5] -4.45% | [6] 24.4%

Cc1cc2c(c3c1C(=O)CC3)CCCC2(C)C
inactive: [1] 9.3% | [2] 3.9% | [3] 2.75% | [4] -6.2% | [5] 2.15% | [6] -1.8%

O=C1CSC(c2cccc(Cl)c2)N1c1ccc(-n2c(-c3ccccc3)nc3ccccc3c2=O)cc1 (configuration not stated)
inactive: [1] -4.3% | [2] 9.65% | [3] 8.9% | [4] -15.9% | [5] 9.2% | [6] -6.8%

Nc1ccc2c(c1)Oc1c(F)c(F)cc3c(=O)c(C(=O)O)cn-2c13
inactive: [1] 6.9% | [2] 11.2% | [3] 7.7% | [4] 16.1% | [5] 0% | [6] 48.1%

CC(=O)NC1CCC2CCCCC2C1 (configuration not stated)
inactive: [1] 15.7% | [2] -3.15% | [3] -8.75% | [4] -61% | [5] 32.1% | [6] -17.9%

O=C1CCC(=O)O1
inactive: [1] -8.6% | [2] 17% | [3] -11.7% | [4] 6.45% | [5] 3.95% | [6] -51.9%

CCCCCCCCCCCCNC(=O)c1ccccc1O
inactive: [1] 13.2% | [2] 23.6% | [3] 17.9% | [4] 20.8% | [5] 10.6% | [6] 35.8%

Cc1ccc(S(=O)(=O)Nc2ccc(S(C)(=O)=O)cc2)cc1
inactive: [1] 2.4% | [2] -4.2% | [3] -5.6% | [4] -36.4% | [5] 3.85% | [6] 3.3%

COC(=O)N1c2ccccc2N(C(=O)OC)c2c1oc1ccccc1c2=O
inactive: [1] 38.2% | [2] 12.6% | [3] 33.6% | [4] 7.3% | [5] 26.5% | [6] 31.9%

O=C(O)/C=C/C(=O)N1Cc2cc3ccccc3nc2C1
inactive: [1] -5.75% | [2] -31.1% | [3] -45.8% | [4] -28.1% | [5] -56.2% | [6] -13.7%

C[CH2][Sn]([CH2]C)([O]C(=O)c1ccc(OC)c(OC)c1OC)[O]C(=O)c1ccc(OC)c(OC)c1OC
inactive: [1] 41.5% | [2] 27.6% | [3] 24.6% | [4] 28.3% | [5] 19.4% | [6] 24.8%

Cc1ccc(C2(C)CC/C(=N/N=C3/CCC(C)(c4ccc(C)c(C)c4)c4cc(C)c(C)cc43)c3cc(C)c(C)cc32)cc1C (configuration not stated)
inactive: [1] -17% | [2] -13.8% | [3] -27.9% | [4] -40.6% | [5] -11.4% | [6] -12.4%

CC(C)OC(=O)CCCCCc1ccccc1
inactive: [1] 6% | [2] -2.7% | [3] -29.1% | [4] 7.85% | [5] 2.1% | [6] -8.4%

S=C(N1CCN(c2cccc(Cl)c2)CC1)N1CCN(c2cccc(Cl)c2)CC1
inactive: [1] -7.4% | [2] 13.7% | [3] 23% | [4] 9.6% | [5] 2.1% | [6] 12.7%

CC(C)Cc1[nH]nc2c1C(=O)C(Nc1ccccc1)=CC2=O
inactive: [1] 22.5% | [2] 25.3% | [3] 12.6% | [4] -7.65% | [5] 2.75% | [6] 23.4%

Cc1cc(Cl)ccc1N1C(=O)C(=O)C(c2nc3ccccc3s2)C(=O)C1=O
inactive: [1] -4.1% | [2] 13.7% | [3] 17.9% | [4] -6.1% | [5] 2.2% | [6] 12.5%

COC(=O)/C(C=Nc1ccccc1)=C(/C)O
inactive: [1] 7.35% | [2] 5.1% | [3] 9% | [4] -29.2% | [5] 11.4% | [6] -1.2%

CCN(C(=O)NC(C)(C)C)c1cccc(C)c1
inactive: [1] 3.15% | [2] -1.9% | [3] 0.35% | [4] -19.6% | [5] -0.3% | [6] 5.8%

CC(C)N1C(=O)c2ccccc2C1=O
inactive: [1] 26.8% | [2] 22.1% | [3] 14.7% | [4] 19.8% | [5] 15.1% | [6] 14.3%

c1ccc(C23CCCCC2O3)cc1 (configuration not stated)
inactive: [1] 0.75% | [2] 2.95% | [3] 6.55% | [4] 5.95% | [5] 12.4% | [6] 4.85%

Nc1ccc(Cl)cc1[N+](=O)[O-]
inactive: [1] 4.85% | [2] -3.75% | [3] 12.2% | [4] 25.1% | [5] -3.9% | [6] 15.8%

Source: PubChem BioAssay (NCI)
